# This is a sample that favours compounds with a hit; in the whole collection about 1.2% have one here.
# RGS4-Gao reg: human RGS4-Galphao interaction regulation | binding response (% of control), % at 10 µM | 220,000 compounds, 0.33% hits | P09471 | AID 1415 | Multiplexed bead flow cytometry, RGS4-Galphao binding; actives lie on both sides; in the data active means binding response below about 49% or above about 150%; inactive means in between;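 further: fluorescent Galphao activated with aluminum fluoride binding bead-coupled RGS4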
# Target sequence (P09471 whole entry, looked up): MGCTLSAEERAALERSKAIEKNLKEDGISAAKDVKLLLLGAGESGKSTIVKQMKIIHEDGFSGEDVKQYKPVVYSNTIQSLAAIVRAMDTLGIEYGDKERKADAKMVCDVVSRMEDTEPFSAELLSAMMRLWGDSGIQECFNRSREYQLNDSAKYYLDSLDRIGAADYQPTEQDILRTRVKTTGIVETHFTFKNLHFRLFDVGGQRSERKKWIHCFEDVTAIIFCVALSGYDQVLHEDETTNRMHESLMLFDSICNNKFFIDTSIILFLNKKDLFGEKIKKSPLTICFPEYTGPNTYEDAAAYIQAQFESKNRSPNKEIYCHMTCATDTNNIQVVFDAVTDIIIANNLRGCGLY
# Avidin fluor: avidin bead compound fluorescence profile | AID 1775 | fluorescence (KMESF) at 10 µM | Avidin beads, compound fluorescence 488/530 nm, flow cytometry; active compounds read high | 220,000 compounds, 0.38% hits; in the data active means fluorescence above about 47
# RGS16-Gao: modulates binding between human RGS16 and Galphao. 220,000 compounds, 0.38% hits. binding response (% of control), % at 10 µM. bead-based flow cytometry RGS16-Galphao binding, fluorescence; actives lie on both sides. AID 1441. O15492+P09471; call rule not given here;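 further: Galphao activated by GDP with aluminum fluoride before binding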
# Target sequence (O15492 whole entry, looked up): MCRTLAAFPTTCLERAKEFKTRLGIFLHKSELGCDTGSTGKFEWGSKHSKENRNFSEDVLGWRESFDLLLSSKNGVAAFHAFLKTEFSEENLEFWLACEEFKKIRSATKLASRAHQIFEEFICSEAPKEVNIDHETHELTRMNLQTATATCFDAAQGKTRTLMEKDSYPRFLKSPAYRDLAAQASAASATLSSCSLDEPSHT
# Target sequence (P09471 whole entry, looked up): as the sequence (P09471 whole entry, looked up) above
# GSH fluor: GSH bead compound fluorescence profile; fluorescence (KMESF) at 10 µM; 190,000 compounds, 0.25% hits; GSH beads flow cytometry, compound fluorescence 488/530 nm; active compounds read high; in the data active means fluorescence above about 89;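 further: glutathione beads carrying GST-tagged Bcl family fusion proteins plus one bare bead set; values are compound well signal with DMSO vehicle wells as background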
# RGS8-Gao reg: human RGS8-Galphao interaction regulation. response (percent of control binding), % at 10 µM. AID 1423. multiplexed bead flow cytometry, RGS8-Galphao binding; actives lie on both sides. 220,000 compounds, 0.34% hits; in the data active means response below about 60% or above about 140%; inactive means in between;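 further: Galphao activated as the GDP aluminium fluoride complex binding bead-coupled RGS8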
# RGS7-Gao reg: regulators of human RGS7-Galphao interaction | binding response (% of control), % at 10 µM | Multiplexed bead flow cytometry, RGS7-Galphao binding; actives lie on both sides | P09471 | 220,000 compounds, 0.35% hits; in the data active means binding response below about 49% or above about 150%; inconclusive means no clear call, values can overlap the other calls; inactive means in between;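 further: fluorescent Galphao held in activated GDP-AlF4 state binding bead-coupled RGS7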
# * marks the source's active call; other numbers are inactive results; ? = inconclusive; · = not tested or not shown; [ ] = remark or other dose.
SMILES,RGS4-Gao reg,Avidin fluor,RGS16-Gao,GSH fluor,RGS8-Gao reg,RGS7-Gao reg
Cn1ccnc1C(=O)c1cc(SCC(=O)NCc2ccccc2)nc2ccccc12,101.7,8,101.0,8,97.2,108.0
O=C(c1c[nH]c2ccc(S(=O)(=O)N3CCC4(CC3)OCCO4)cc2c1=O)N1CCOCC1,99.8,51*,98.7,12,100.9,102.7
COc1cc2[nH]c(=O)n(CCCCCC(=O)NCCc3c[nH]c4ccccc34)c(=O)c2cc1OC,104.6,49*,99.8,9,100.5,110.2
Cc1c(NC(=O)COC(=O)c2ccccc2Cl)c(=O)n(-c2ccccc2)n1C,96.8,10,104.1,17,105.1,99.9
COc1ccc(CCN2C(=O)c3ccccc3C2(O)c2ncc[nH]2)cc1OC (centres undefined),95.4,4,100.9,146*,98.0,95.3
COc1cc(NC(=S)NC(=O)c2cc(C)cc(C)c2)ccc1NC(=O)c1cccs1,101.6,7,109.2,104*,105.0,101.5
O=C(NC1CCCCC1)C(c1ccco1)N(C(=O)c1csnn1)C1CCCC1 (centres undefined),35.8*,3,26.0,30,27.8*,29.2*
CC(C)(C)NC(=S)NNC(=O)c1cccc(Br)c1,94.6,9,92.7,24,95.9,?
O=C(COc1ccccc1)N1CCN(S(=O)(=O)c2ccc(Cl)cc2)CC1,99.4,22,95.3,11,97.9,99.5
CC(C)NC(=O)C(=O)NNC(=O)C12CC3CC(CC(C3)C1)C2,82.3,7,72.5,109*,88.8,100.6
COC(=O)c1cc2c(ccn2-c2ccc(F)cc2)n1CC(C)C,97.0,10,99.5,10,103.2,96.7
COc1ccc(C2=NN(CC(=O)Nc3cc(C)ccc3C)C(=O)CC2)cc1,59.4,3,57.6,·,72.6,?
CCC1(CC)C(=O)N(C)C(=O)NC1=Nc1ccccc1,104.1,9,99.9,273*,99.0,102.8
CC(C)N1CCN(Cc2ccc(C#CC(C)(C)O)s2)CC1CCO (centres undefined),98.8,2,100.1,8,97.4,98.6
COc1ccc(OCC(=O)O/N=C(\N)Cc2ccc(Cl)cc2)cc1,101.3,54*,99.6,22,97.1,107.7
CN1/C(=C\C=C2/C(=O)Oc3ccccc3C2=O)C(C)(C)c2ccccc21,135.1,90*,133.0,68,102.6,142.4
CCc1nccn1S(=O)(=O)c1cc(C)c(OC)cc1C,102.0,5,113.2,17,106.2,103.5
Cc1cc(C(=O)CNCc2ccco2)c(C)n1-c1ccc(F)cc1,105.7,8,101.2,248*,103.1,107.8
O=C(NCc1ccco1)/C(=C/c1cccnc1)NC(=O)c1ccco1,21.0*,-2,1.6*,24,12.5*,14.1*
COc1ccc(CCNC(=O)CN(c2ccccc2OC)S(C)(=O)=O)cc1OC,105.4,8,107.4,263*,104.3,102.8
Cc1cc(C)cc(OCC(=O)NNC(=O)CCC(=O)NCc2ccccc2)c1,98.5,3,94.3,152*,97.6,99.4
COc1ccc2cc(C(=O)C3CCCN(C(=O)c4cc5nc(C)cc(C)n5n4)C3)ccc2c1 (centres undefined),99.6,6,98.5,16,96.7,98.9
O=c1ccn(CCCBr)c(=O)[nH]1,103.5,8,103.5,·,101.5,?
Cc1ccc(S(=O)(=O)N2CCOCC2)cc1C(=O)NCCCn1ccnc1,91.5,7,94.0,31,93.4,92.7
CCc1c(C(=O)NNC(=S)NCCc2ccccc2)csc1C,92.4,3,94.1,148*,96.5,96.8
SMILES,RGS4-Gao reg,Avidin fluor,RGS16-Gao,GSH fluor,RGS8-Gao reg,RGS7-Gao reg
Cc1nc2c(ncn2-c2ccccc2)c(=O)n1NC(=O)CN1CCN(C)CC1,102.5,8,100.9,·,101.4,?
CCC1(CC)C(=O)NC(=O)NC1=NCCc1ccc(O)cc1,97.2,75*,98.5,14,96.5,107.6
O=C(CN1CCN(c2ccccn2)CC1)Nc1ccc(OCc2ccccc2)cc1,105.3,63*,109.9,21,101.5,119.6
Cc1nnsc1C(=O)N/N=C/c1ccc(OC(F)(F)F)cc1,98.6,19,109.4,10,102.7,99.6
CCN(CC)c1nc2c(c(=O)n(C)c(=O)n2C)n1CC(=O)c1ccccc1,85.5,6,87.3,·,96.8,?
O=C(COc1ccc2c(c1)OCO2)NC12CC3CC(CC(C3)C1)C2,104.4,27,103.7,25,101.1,117.1
Cc1nnc(SCc2nnc(-c3ccccc3)o2)n(N)c1=O,104.8,8,104.1,264*,101.1,102.8
CC1N(O)C(C)(C)C(c2ccccc2)=[N+]1[O-] (centres undefined),81.7,3,77.4,103*,81.4,83.9
COc1ccc(CCN2C(=NC(=O)C(C)C)SC3CS(=O)(=O)CC32)cc1 (centres undefined),100.1,8,42.8,·,100.8,?
CC(=O)Oc1ccc2oc(C)c(C(=O)N3CCOCC3)c2c1,96.3,25,97.3,21,98.6,95.1
Cc1nnc(SCC(=O)Nc2ccccc2)n(N)c1=O,96.6,55*,104.6,19,97.2,110.9
c1ccc2sc(Cc3nnc4n3CCCCC4)nc2c1,105.9,88*,106.5,25,102.2,122.3
CCc1ccccc1N1CC23C=CC(O2)C(C(=O)OCC(C)C)C3C1=O (centres undefined),93.7,56*,60.4,20,85.2,133.7
OC(CNCc1ccco1)Cn1c2ccccc2c2ccccc21 (centres undefined),96.1,6,99.6,263*,104.6,102.1
COc1cc(C(=O)NC2=C(C#N)CCC2)cc(OC)c1OC,99.7,11,99.1,19,101.2,?
CCOc1cc(S(=O)(=O)NCc2cccnc2)c(C)cc1C,90.3,7,89.8,16,88.2,88.6
Cc1ccc(CSc2nnc(C(F)(F)F)n2Cc2ccc(F)cc2)cc1,102.0,36,106.7,17,101.7,103.1
O=C1/C(=C/c2cccc(Br)c2)SC(=S)N1/N=C/c1cc([N+](=O)[O-])ccc1O,96.2,8,101.8,·,101.7,?
O=C(COC(=O)c1ccccc1Oc1ccccc1)NCc1ccco1,90.7,7,92.4,263*,100.7,97.2
CCOCCCNC(=O)C(c1ccccc1)N(Cc1ccc2c(c1)OCO2)C(=O)c1ccccc1O (centres undefined),112.5,8,105.4,14,102.8,111.1
COCCCn1c(SCC(=O)NNC(=O)c2cccc(O)c2)nnc1-c1ccncc1,103.6,7,101.5,18,102.9,98.8
Cc1ccc(N/C=C(/C#N)c2ccsc2)cc1,102.2,12,102.5,26,102.1,99.9
CSc1nnc(SCC#N)s1,106.9,10,102.4,·,102.9,?
